# Screens deposited in PubChem by National Center for Advancing Translational Sciences (NCATS).
# Hits are enriched below; roughly 7.5% of the tested compounds scored in any of these assays.
# NPC1 promoter act: qHTS Assay for NPC1 Promoter Activators; AID 485313, 2010; Huh7 NPC1 promoter luciferase reporter, 24 h; Potency, µM (top dose mostly 9.22 µM), hits mostly activators; hit rate 2.4% among 320,000; further: nearly all actives have a fitted effect of over 60% in size
#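 Luminescence from an NPC1 promoter-driven luciferase reporter in stably transfected Huh7 cells was measured after 24 h compound treatment at 37 °C, followed by 10 min ambient incubation with luciferase detection reagent.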
# Rab9 prom act: qHTS Assay for Rab9 Promoter Activators; AID 485297, 2010; Huh7 Rab9 promoter-luciferase reporter, luminescence, 24 h; Potency, µM (top dose mostly 9.22 µM), usual class: activators; hit rate 2.8% among 320,000; further: nearly all actives have a fitted effect of over 60% in size
#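 Cells were plated at 1500 per well in reduced-serum medium with 10% FBS and left 2 h. Compound in DMSO was then added for 24 h at 37 °C. Reporter signal was read by luminescence after 10 min with luciferase detection reagent.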
# KinaseGlo FLuc: Counterscreen for Luciferase (Kinase-Glo TM) Inhibition | Luciferin 4-monooxygenase (Photuris pensylvanica), Q27757 | Kinase-Glo luciferase, ATP luminescence, 8 min | Potency, µM (series often up to 38.3 µM), hits mostly inhibitors | hit rate 0.28% among 200,000; further: nearly all actives have a fitted effect of over 60% in size
#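 Inhibition of Kinase-Glo luciferase light generation was assessed at 10 uM ATP in pH 7.2 imidazole buffer, with luminescence measured after eight minutes at ambient temperature.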
# ELG1 genotoxic: qHTS screen for small molecules that induce genotoxicity in human embryonic kidney (HEK293T) cells expressing luciferase-tagged ELG1; hit rate 1.3% among 330,000; Potency, µM (titrated, usually from 46 µM), actives largely listed as activators; HEK293T ELG1-luciferase reporter, luminescence, 16 h; AID 504466, 2011; further: nearly all actives have a fitted effect of over 60% in size
#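 DMSO vehicle served as control against compound-treated ELG1-luciferase HEK293T cells; exposure lasted 16 hr at 37 °C and 5% CO2, followed by ONE-Glo luminescence detection after 30 min.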
# SMN2 splice up: qHTS Assay for Enhancers of SMN2 Splice Variant Expression | HEK293 SMN2-luciferase splicing reporter, luminescence, 30-36 h | Potency, µM (highest dose often 46.1 µM), actives largely listed as activators | hit rate 2.8% among 210,000 | AID 1458, 2008; further: nearly all actives have a fitted effect of over 55% in size
#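 HEK293 cells carry an SMN2 […]–luciferase reporter in which exon 7 inclusion puts luciferase in frame. Cells were plated 10-12 h before compound addition, then incubated 30-36 h at 37C. ONE-Glo luminescence was read; sodium butyrate at 4.5 mM final served as control.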
# FLuc modulator: qHTS profiling assay for firefly luciferase inhibitor/activator using purifed enzyme and Km concentrations of substrates (counterscreen for miR-21 project) | purified FLuc, Km substrates, luminescence inhibition | Potency, µM (titrated, usually from 57.5 µM), usual class: inhibitors | hit rate 6.9% among 360,000; further: nearly all actives have a fitted effect of over 55% in size
# Target sequence (P08659 whole entry, looked up): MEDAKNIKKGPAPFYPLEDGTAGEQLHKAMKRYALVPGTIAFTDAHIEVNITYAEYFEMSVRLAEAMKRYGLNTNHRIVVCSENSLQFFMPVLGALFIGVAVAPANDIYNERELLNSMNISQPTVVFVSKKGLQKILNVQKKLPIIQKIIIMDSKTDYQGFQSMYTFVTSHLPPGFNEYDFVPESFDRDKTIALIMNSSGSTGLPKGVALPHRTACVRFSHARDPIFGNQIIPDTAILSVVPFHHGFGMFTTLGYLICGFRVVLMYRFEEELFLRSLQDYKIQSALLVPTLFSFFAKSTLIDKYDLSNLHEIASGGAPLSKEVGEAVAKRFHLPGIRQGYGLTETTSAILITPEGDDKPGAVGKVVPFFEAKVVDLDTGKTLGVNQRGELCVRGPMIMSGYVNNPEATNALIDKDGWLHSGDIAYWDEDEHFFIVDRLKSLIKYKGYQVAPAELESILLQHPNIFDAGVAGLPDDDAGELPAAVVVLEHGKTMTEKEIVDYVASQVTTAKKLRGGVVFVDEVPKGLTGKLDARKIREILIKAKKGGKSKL
#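 Biochemical qHTS of compounds, final roughly 60 µM downward over six points, against 10 nM purified firefly luciferase using Km concentrations of substrates (10 uM D-luciferin, 10 uM ATP) in Tris acetate pH 7.5 buffer; luminescence output.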
# Hits are given with their value; - = inactive; ? = inconclusive; . = not tested or not shown; [ ] = another dose, or the depositor's remark. The call rests on the fitted dose curve; in most records, active means well fitted curve in the direction sought with a large enough effect; inconclusive means small, poorly fitted or top-dose-only effect, or another doubt; inactive means no such curve, though single readings can be large; an effect the other way counts as inactive or inconclusive.
SMILES,NPC1 promoter act,Rab9 prom act,KinaseGlo FLuc,ELG1 genotoxic,SMN2 splice up,FLuc modulator
CCCOc1ccc(-c2nnc(-c3cccs3)o2)cc1,0.71µM,0.56µM,-,?,4.5µM,0.67µM
COc1cccc(OC)c1C(=O)Nc1cccc(-c2nc3ccccc3[nH]2)c1,-,-,-,-,.,-
N/C(=N\OC(=O)c1ccc(Br)cc1)c1ccncc1,?,?,-,?,?,4.78µM
COc1cccc(/C=N\NC(=O)Cn2nnc3ccccc32)c1O,-,-,-,?,.,17µM
Cc1noc(C)c1S(=O)(=O)Nc1ccc2c(c1)CC(=O)N([C@H](C)CO)C[C@H](C)[C@H](CN(C)S(=O)(=O)c1ccc(F)cc1)O2,.,.,.,-,.,.
COc1ccc(NC(=O)c2cnn(-c3ccccc3)c2C)cc1,2.51µM,0.398µM,.,?,.,3.79µM
COc1ccccc1S(=O)(=O)Nc1cccc(-c2nnc3n2CCCCC3)c1,-,-,-,-,-,-
Cc1nnc(SCC(=O)Nc2nnc(-c3ccccc3)o2)s1,-,-,.,-,.,19µM
CC(=O)Nc1nc(C)c(C(C)=O)s1,-,-,-,-,-,-
O=C(COc1ccc(CO)cc1Cl)Nc1ccc(F)cc1,2µM,1.1µM,-,0.37µM,-,0.85µM
O=Cc1c(NCCN2CCCC2)c2ccccc2[nH]c1=O,-,-,.,-,.,-
COc1ccccc1C(=O)NCCC(=O)NCCc1ccccc1,-,-,.,-,.,-
CCOc1ccc2nc(SCC(=O)N3CCCCCC3)c(C#N)cc2c1,-,-,-,-,-,-[2.3 µM]
O=C(NCc1ccncc1)c1ccc2nc(Cc3ccccc3F)oc2c1,-,-,.,-,.,-
Nc1ccnc2c1ncn2[C@@H]1O[C@H](CO)[C@@H](O)[C@H]1O,.,.,.,.,-,.
O=C(O)c1ccc(NNC(=S)Nc2cc(C(F)(F)F)ccc2Cl)cc1,-,-,.,18.3µM,.,23.9µM
Cc1ccc(NC(=O)c2ccc(COc3ccccc3)o2)nc1,-,-,.,?,.,?
Cc1cc(N)n2ncc(-c3ccccc3)c2n1,2.82µM,1.58µM,-,10.3µM,15.8µM,9.53µM
C=CCn1c(NCc2ccc(N(C)C)cc2)nc2ccccc21,-,-,-,-,-,24µM
CCOC(=O)c1csc(NC(=O)c2ccc(OC)c(OC)c2)n1,-,-,-,-,-,-
CN1C=CC=C/C1=C1/N=C(c2ccccc2)OC1=O,?,3.16µM,-,-,?,?
O=C(CCN1C(=O)/C(=C/c2ccc3c(c2)OCO3)SC1=S)Nc1cccc(C(=O)O)c1,-,-,.,-,.,21µM
CC(C)C[C@@H]1NC(=O)[C@H](Cc2ccc(O)cc2)NC(=O)[C@H](CCC(N)=O)NC(=O)c2cc([N+](=O)[O-])cc(I)c2NCC[C@@H](C(N)=O)NC1=O,-,-,-,-,17.8µM,-
COC(=O)[C@H](Cc1ccccc1)NC(=O)NCc1ccccc1,-,-,.,-,.,-
Cc1cccc(NC(=O)c2cccs2)n1,?,?,-,-,-,?
SMILES,NPC1 promoter act,Rab9 prom act,KinaseGlo FLuc,ELG1 genotoxic,SMN2 splice up,FLuc modulator
CCOC(=O)N1N=C(c2ccccc2)CC1(O)C(F)(F)F (stereo unspecified),3.55µM,2.24µM,-,?,?,13.5µM
CCCOC(=O)c1ccc(OCC(O)Cn2c(C)nc3ccccc32)cc1 (stereo unspecified),-,-,-,10µM,-,-
O=C(O)c1csc(N/N=C/c2ccc(Br)cc2)n1,-,-,-,-,-,5.4µM
O=C1Nc2ccccc2N=C(c2ccccc2)C1Br (stereo unspecified),-,-,-,-,.,-
COc1cccc2c1-c1c(C(=O)O)cccc1C2=O,-,-,.,-,.,-
CCCCc1nnc(NC(=O)c2oc3ccccc3c2C)s1,?,-,.,-,.,?
CC(C)(C)OC(=O)N1CCC(c2nnc(SCc3ccccc3F)o2)CC1,.,.,.,.,-,-
CN(c1cccc(Cl)c1)S(=O)(=O)c1cccc(C(=O)Nc2nc3ccccc3[nH]2)c1,-,-,-,-,-,-
CC1(C)CC(=O)C(N=Nc2cccc([N+](=O)[O-])c2)=C(O)C1,-,-,.,18µM,.,11µM
Cc1csc(SCC(=O)Nc2ccc(C)c(F)c2)n1,-,-,.,-,.,.
CCN(c1ccccc1)S(=O)(=O)c1nnc(NC(=O)COc2cccc(C)c2)s1,.,.,.,.,.,-
O=C(NCC1COc2ccccc2O1)C1CCN(S(=O)(=O)c2ccc(Cl)cc2)CC1 (stereo unspecified),-,-,.,-,.,-
O=C(O)c1ccccc1N/N=C\c1ccnc2ccccc12,0.355µM,?,-,0.581µM,5.01µM,0.169µM
COc1ccc(/C=C/C(=O)c2c(O)cc(C)oc2=O)c(OC)c1,3.5µM,1.8µM,?,16µM,-,1.3µM
C[C@H](CO)N1C[C@H](C)[C@@H](CN(C)S(=O)(=O)c2cn(C)cn2)Oc2ccc(NC(=O)NC3CCCCC3)cc2C1=O,.,.,.,-,.,.
O=S(=O)(N1CCCCC1)N1CCN(c2ccc(F)cc2)CC1,-,-,-,-,-,-
COc1ccc(/C=N/Nc2cc(C)nc(N3CCOCC3)n2)cc1OC,-,-,.,-,.,6.7µM
COC(=O)CSc1nnc(SCc2ccccc2)s1,-,-,-,-,-,19µM
O=C(CSc1nc2ccccc2[nH]1)c1ccc2c(c1)OCO2,?,1.4µM,-,13µM,-,12µM
CC(=O)n1nc(-c2ccc(Cl)cc2)nc1NCc1ccco1,?,2.8µM,-,21µM,.,-
COc1ccc(-c2cc(-c3ccccc3)nc3ncnn23)cc1,-,-,-,-,-,-
O=C(c1cnccn1)N1CCC2(CC1)CCN(c1cccc(-c3ccccc3)c1)CC2,.,.,-,.,-,.
COc1cccc(NC(=O)c2ccc3c(O)c(S(=O)(=O)c4ccccc4)c(=O)[nH]c3c2)c1,-,-,.,-[9.26 µM],.,19µM
CCc1nc(-c2ccc(C)nc2OC)no1,-,-,-,-,-,-[2.3 µM]
COc1ccc2nc(/N=C\N(C)C)sc2c1,-,?,-,-,-,24µM
SMILES,NPC1 promoter act,Rab9 prom act,KinaseGlo FLuc,ELG1 genotoxic,SMN2 splice up,FLuc modulator
Cc1ccc2sc(NC(=O)c3ccc4c(c3)OCCO4)nc2c1C,.,.,.,.,.,2.69µM
O=C(/C=C/c1ccc(Br)cc1)NC(=S)N1CCOCC1,-,-,?,-,.,13µM
Cc1ccc(N2C(=O)NC(C(F)(F)F)(C(F)(F)F)C3=C2CC(C)(C)CC3=O)cc1,-,-,-,-,-,-
O=C(Nc1ccc2[nH]c(=O)[nH]c2c1)c1ccc([N+](=O)[O-])o1,-,-,.,-,.,-
Cc1nc(C)c(C(=O)Nc2cccc(Cl)c2)o1,-,-,-,-,-,-
NS(=O)(=O)c1cccc(NC(=O)CCSc2ccccc2Cl)c1,?,?,-,?,?,17µM
